Laboratory results reported in ChEMBL document CHEMBL1157539, “Thousands of chemical starting points for antimalarial lead identification” (Nature, 2010).

test system: Plasmodium falciparum; assay: GSK_TCMDC: Inhibition of Plasmodium falciparum Dd2 in whole red blood cells, using parasite LDH activity as an index of growth. Test compounds present at 2uM; format: functional

SMILES | Inhibition
Cc1ccn2c(C(=O)N3CCN(c4cccc5c4nc(-c4ccoc4)n5Cc4ccccn4)CC3)c(C)nc2c1 | 99%
C=CCc1ccccc1OCC(O)CN(C1CCCCC1)C1CCCCC1.Cl (stereo not drawn) | 84%
COc1cc(COc2c(C)nc(N)nc2N)cc(OC)c1OC.Cl | 0%
COc1ccc(Nc2nccc(N3CCC(NC(=O)Nc4ccc5c(c4)OCO5)C3)n2)cc1 (stereo not drawn) | 57%
CCCCCCCCCN(CCC)C(=O)[C@@H]1OC(C(=O)OC(c2ccccc2)c2ccccc2)=C[C@H](NC(=O)OC(C)(C)C)[C@H]1NC(C)=O | 49%
COc1ccccc1CCCN1C(=O)C(c2ccccc2)(c2ccccc2)N=C1N.O=C(O)C(F)(F)F | 99%
Cl.NC(=O)c1sc(-n2cnc3ccc(OCC4CCNCC4)cc32)cc1OCc1ccccc1C(F)(F)F | 62%
O=C(Nc1cccc(OC2CCN(Cc3ccccc3)CC2)c1)c1ccc([N+](=O)[O-])cc1.O=C(O)C(F)(F)F | 2%
COc1ccccc1CCN1CCC(CN(C)Cc2ccc(O)c(Cl)c2)CC1 | 52%
COc1ccc2nccc([C@@H](O)CN3CCC(NC(=O)/C=C/c4cc(F)cc(Br)c4)CC3)c2c1 | 50%
O=C(/C=C/c1ccc(Cl)c(Cl)c1)NCCCCCCN1CCCN(C(=O)Nc2ccc(F)c(Cl)c2)CC1 | 1%
CCN(CCO)CCc1cccc(Nc2nccc(-c3c(-c4ccc(NC(=O)N(CC)CC)cc4)nn4ccccc34)n2)c1.Cl | 95%
COc1ccc(Cl)cc1C(=O)Nc1ccc(-c2nc3ccccc3[nH]2)cc1 | 39%
